Assay [1] is described as follows: NCI Yeast Anticancer Drug Screen. Data for the rad50 strain (AID 155).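 Note: 0% = growth of vehicle-only cultures of the same strain.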 The note with it: S. cerevisiae rad50 strain growth inhibition, stronger effect = higher value. In short, it runs like this:
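Compounds were tested on a yeast strain with an engineered DNA damage repair alteration; the reported value is growth inhibition normalised to vehicle treatment.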

The nature of assay [2]: NCI Yeast Anticancer Drug Screen. Data for the mec2-1 strain (AID 157). The conditions noted are these: S. cerevisiae mec2-1 strain, stronger effect = higher value. An outline of the steps:
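Readout is yeast growth inhibition, normalised to vehicle-treated controls, in the mec2-1 strain exposed to compound.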

Assay [3] in a line: NCI Yeast Anticancer Drug Screen. Data for the sgs1 mgt1 strain (AID 161).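 Note: 0% = growth of cultures given vehicle only.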 The note with it: S. cerevisiae sgs1 mgt1 strain, stronger effect = higher value. An outline of the steps:
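Percent growth inhibition was derived by comparing compound-exposed mutant yeast with vehicle-exposed cultures. The strain carries alterations in DNA damage repair.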

Assay [4] in a line: NCI Yeast Anticancer Drug Screen. Data for the cln2 rad14 strain (AID 165).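 Note: 0% = growth equal to vehicle treated cultures.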 The conditions noted are these: S. cerevisiae cln2 rad14 strain, stronger effect = higher value. In short, it runs like this:
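Relative to vehicle controls, growth inhibition of compound-treated cln2 rad14 yeast was recorded.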

A short description of assay [5]: NCI Yeast Anticancer Drug Screen. Data for the bub3 strain (AID 167). The note with it: S. cerevisiae bub3 mutant strain, stronger effect = higher value. In short, it runs like this: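 Growth of a checkpoint-deficient yeast mutant is measured after compound exposure. Values represent inhibition relative to vehicle.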
Assay [6] in a line: NCI Yeast Anticancer Drug Screen. Data for the mlh1 rad18 strain (AID 175). The conditions noted are these: S. cerevisiae mlh1 rad18 strain growth inhibition, stronger effect = higher value. In short, it runs like this: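 Test agents were incubated with a yeast strain of defined genotype (DNA damage repair defect). Inhibition of growth was derived by comparison with vehicle-exposed cultures.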

The mark [7] stands for this setting: at 5.0 µM (retest, dose inferred, filed as 0.5).
Where [8] appears, read: at 50.0 µM (retest, dose inferred, filed as 5.0).

Molecules are shown by their SMILES. “And” between values parts separate entries of the source, which are not always exact repeats. Identical values can stand only once. The panel holds about 79,000 compounds, 15% with a hit somewhere; the sample as a whole holds those more often. Where a structure was tested more than once in an assay, its records may differ in their call. The source made the active and inactive calls. Cut-off read from the data, not from the text of the source: active = growth inhibition above about 70%; inactive = the rest.

Turning to `O=C(CCl)OCC(Cl)Cl`, the growth inhibition is 3% (inactive) in assay [1] (setting [7]); 2% (inactive) in assay [1] (setting [8]); 1.25% (inactive) in assay [1] (at 50.0 µM); 4% (inactive) in assay [2] (setting [7]); 2% (inactive) in assay [2] (setting [8]); -2.5% (inactive) in assay [2] (at 50.0 µM). In addition, the growth inhibition in assay [3] (setting [7]) is 1% (inactive); in assay [3] (setting [8]), 6% (inactive); in assay [3] (at 50.0 µM), 10.4% (inactive); in assay [4] (setting [7]) it was 2% (inactive); in assay [4] (setting [8]), -4% (inactive); in assay [4] (at 50.0 µM) it was 19.6% (inactive). Further, the growth inhibition in assay [5] (setting [7]) was -2% (inactive); in assay [5] (setting [8]), -3% (inactive); in assay [5] (at 50.0 µM), 6.65% (inactive); in assay [6] (setting [7]) it was 9% (inactive); in assay [6] (setting [8]), 3% (inactive); in assay [6] (at 50.0 µM), 20.6% (inactive).

On to `CCC[CH2][Sn]([CH2]CCC)([S]C1=NCCS1)[S]C1=NCCS1`, for which the growth inhibition in assay [1] (setting [7]) is 96% (active); in assay [1] (setting [8]), 96% (active); in assay [1] (at 50.0 µM) it was 90.7% (active); in assay [2] (setting [7]) it was 97% (active); in assay [2] (setting [8]), 97% (active); in assay [2] (at 50.0 µM), 90.7% (active). Moreover, the growth inhibition was 97% (active) in assay [3] (setting [7]); 97% (active) in assay [3] (setting [8]); 90.9% (active) in assay [3] (at 50.0 µM); 95% (active) in assay [4] (setting [7]); 95% (active) in assay [4] (setting [8]); 89.7% (active) in assay [4] (at 50.0 µM). Further, the growth inhibition was 95% (active) in assay [5] (setting [7]); 95% (active) in assay [5] (setting [8]); 88.3% (active) in assay [5] (at 50.0 µM); 96% (active) in assay [6] (setting [7]); 96% (active) in assay [6] (setting [8]); 86.5% (active) in assay [6] (at 50.0 µM).

On to `C=C(CC(=O)O)C(=O)O` (tested in a mixture with another compound), for which the growth inhibition in assay [1] (setting [7]) was -1% (inactive); in assay [1] (setting [8]) it was 0% (inactive); in assay [1] (at 50.0 µM), -3.6% (inactive) and 99.4% (active); in assay [2] (setting [7]), 8% (inactive); in assay [2] (setting [8]), 0% (inactive); in assay [2] (at 50.0 µM) it was 28% (inactive) and 99.5% (active). The growth inhibition in assay [3] (setting [7]) is -1% (inactive); in assay [3] (setting [8]), -1% (inactive); in assay [3] (at 50.0 µM) it was -21.9% (inactive) and 98.8% (active); in assay [4] (setting [7]), 0% (inactive); in assay [4] (setting [8]) it was -2% (inactive); in assay [4] (at 50.0 µM), 39% (inactive) and 99.6% (active). Also, the growth inhibition in assay [5] (setting [7]) is -3% (inactive); in assay [5] (setting [8]), -4% (inactive); in assay [5] (at 50.0 µM), -3.25% (inactive) and 99% (active); in assay [6] (setting [7]), 0% (inactive); in assay [6] (setting [8]), -1% (inactive); in assay [6] (at 50.0 µM) it was 18.6% (inactive) and 99.2% (active).

Turning to `CC(=O)[O-].CC(=O)[O-].O=C(N/N=C/c1cc(Cl)cc(Cl)c1[OH2+])c1ccncc1.[Mn+2]`, the growth inhibition in assay [1] (setting [7]) is 24% (inactive); in assay [1] (setting [8]), 96% (active); in assay [1] (at 50.0 µM), 97.8% (active); in assay [2] (setting [7]) it was 40% (inactive); in assay [2] (setting [8]), 98% (active); in assay [2] (at 50.0 µM), 97.2% (active). In addition, the growth inhibition in assay [3] (setting [7]) is 40% (inactive); in assay [3] (setting [8]) it was 92% (active); in assay [3] (at 50.0 µM), 98% (active); in assay [4] (setting [7]), 1% (inactive); in assay [4] (setting [8]), 95% (active); in assay [4] (at 50.0 µM), 97% (active). The growth inhibition was 11% (inactive) in assay [5] (setting [7]); 96% (active) in assay [5] (setting [8]); 97.5% (active) in assay [5] (at 50.0 µM); 3% (inactive) in assay [6] (setting [7]); 95% (active) in assay [6] (setting [8]); 98.2% (active) in assay [6] (at 50.0 µM).

As for `CCCCCCCCCCCC(=O)[O][Hg][c]1ccccc1`, the growth inhibition is 99% (active) in assay [1] (setting [7]); 99% (active) in assay [1] (setting [8]); 99.4% (active) in assay [1] (at 50.0 µM); 100% (active) in assay [2] (setting [7]); 100% (active) in assay [2] (setting [8]); 99.7% (active) in assay [2] (at 50.0 µM). Besides, the growth inhibition was 100% (active) in assay [3] (setting [7]); 99% (active) in assay [3] (setting [8]); 99.7% (active) in assay [3] (at 50.0 µM); 99% (active) in assay [4] (setting [7]); 99% (active) in assay [4] (setting [8]); 99.4% (active) in assay [4] (at 50.0 µM). The growth inhibition was 99% (active) in assay [5] (setting [7]); 99% (active) in assay [5] (setting [8]); 99.5% (active) in assay [5] (at 50.0 µM); 99% (active) in assay [6] (setting [7]); 99% (active) in assay [6] (setting [8]); 99.7% (active) in assay [6] (at 50.0 µM).

For `Ic1cccc2c1[se]c1ccccc12`, the growth inhibition was -8% (inactive) in assay [1] (setting [7]); 22% (inactive) in assay [1] (setting [8]); 25.2% (inactive) in assay [1] (at 50.0 µM); 8% (inactive) in assay [2] (setting [7]); 20% (inactive) in assay [2] (setting [8]); -4.05% (inactive) in assay [2] (at 50.0 µM). In addition, the growth inhibition is 0% (inactive) in assay [3] (setting [7]); 40% (inactive) in assay [3] (setting [8]); 6.7% (inactive) in assay [3] (at 50.0 µM); 5% (inactive) in assay [4] (setting [7]); -28% (inactive) in assay [4] (setting [8]); -27.8% (inactive) in assay [4] (at 50.0 µM). The growth inhibition was -3% (inactive) in assay [5] (setting [7]); 27% (inactive) in assay [5] (setting [8]); -11.3% (inactive) in assay [5] (at 50.0 µM); 9% (inactive) in assay [6] (setting [7]); 75% (active) in assay [6] (setting [8]); 2.15% (inactive) in assay [6] (at 50.0 µM).

Turning to `CCCCCCCCCCCC[As](=O)(O)O`, the growth inhibition in assay [1] (setting [7]) was 0% (inactive); in assay [1] (setting [8]) it was 31% (inactive); in assay [1] (at 50.0 µM), 99.4% (active); in assay [2] (setting [7]), -1% (inactive); in assay [2] (setting [8]) it was 26% (inactive); in assay [2] (at 50.0 µM), 99.3% (active). Further, the growth inhibition in assay [3] (setting [7]) was 7% (inactive); in assay [3] (setting [8]), 48% (inactive); in assay [3] (at 50.0 µM), 98.2% (active); in assay [4] (setting [7]), -3% (inactive); in assay [4] (setting [8]) it was 46% (inactive); in assay [4] (at 50.0 µM), 98.5% (active). Further, the growth inhibition was 3% (inactive) in assay [5] (setting [7]); 53% (inactive) in assay [5] (setting [8]); 99.2% (active) in assay [5] (at 50.0 µM); 6% (inactive) in assay [6] (setting [7]); 51% (inactive) in assay [6] (setting [8]); 98.9% (active) in assay [6] (at 50.0 µM).

With `CCCCN(C)CC(C(C)=O)C(c1ccccc1)c1c(O)c2ccccc2oc1=O` (stereo not given), the growth inhibition in assay [1] (setting [7]) was 32% (inactive); in assay [1] (setting [8]), 32% (inactive); in assay [1] (at 50.0 µM) it was 80.4% (active); in assay [2] (setting [7]), 18% (inactive); in assay [2] (setting [8]), 18% (inactive); in assay [2] (at 50.0 µM), 78.4% (active). The growth inhibition in assay [3] (setting [7]) was 11% (inactive); in assay [3] (setting [8]), 11% (inactive); in assay [3] (at 50.0 µM), 82.3% (active); in assay [4] (setting [7]), 6% (inactive); in assay [4] (setting [8]), 6% (inactive); in assay [4] (at 50.0 µM) it was 80.2% (active). Also, the growth inhibition is 15% (inactive) in assay [5] (setting [7]); 15% (inactive) in assay [5] (setting [8]); 81.5% (active) in assay [5] (at 50.0 µM); 22% (inactive) in assay [6] (setting [7]); 22% (inactive) in assay [6] (setting [8]); 85.8% (active) in assay [6] (at 50.0 µM).

In the case of `OC(c1cc2c(c3ccccc13)CCCC2)C1CCCCN1` (stereo not given), the growth inhibition in assay [1] (setting [7]) is -4% (inactive); in assay [1] (setting [8]), 17% (inactive); in assay [1] (at 50.0 µM), 64.5% (inactive); in assay [2] (setting [7]), -1% (inactive); in assay [2] (setting [8]), 12% (inactive); in assay [2] (at 50.0 µM), 42.4% (inactive). Besides, the growth inhibition in assay [3] (setting [7]) is 3% (inactive); in assay [3] (setting [8]), 47% (inactive); in assay [3] (at 50.0 µM) it was 68% (inactive); in assay [4] (setting [7]), 1% (inactive); in assay [4] (setting [8]), 21% (inactive); in assay [4] (at 50.0 µM), 79.7% (active). The growth inhibition is 0% (inactive) in assay [5] (setting [7]); 18% (inactive) in assay [5] (setting [8]); 59% (inactive) in assay [5] (at 50.0 µM); 0% (inactive) in assay [6] (setting [7]); 41% (inactive) in assay [6] (setting [8]); 95.5% (active) in assay [6] (at 50.0 µM).

Turning to `CCOP(=O)(OCC)/C(C#N)=C/c1cccc(C)c1`, the growth inhibition in assay [1] (setting [7]) is 4% (inactive); in assay [1] (setting [8]) it was 53% (inactive); in assay [1] (at 50.0 µM), 71.4% (active); in assay [2] (setting [7]) it was -14% (inactive); in assay [2] (setting [8]), 28% (inactive); in assay [2] (at 50.0 µM), 58.3% (inactive). Further, the growth inhibition in assay [3] (setting [7]) is -18% (inactive); in assay [3] (setting [8]), 42% (inactive); in assay [3] (at 50.0 µM), 65.8% (inactive); in assay [4] (setting [7]), -17% (inactive); in assay [4] (setting [8]), 9% (inactive); in assay [4] (at 50.0 µM), 35% (inactive). The growth inhibition is -8% (inactive) in assay [5] (setting [7]); 52% (inactive) in assay [5] (setting [8]); 52.1% (inactive) in assay [5] (at 50.0 µM); -37% (inactive) in assay [6] (setting [7]); 56% (inactive) in assay [6] (setting [8]); 66.3% (inactive) in assay [6] (at 50.0 µM).

Source of the values: PubChem BioAssay (NCI).
